Compounds with a hit are over-represented: about 6.6% of the library has one in this group of screens.
CSC inhib: cancer stem cell viability inhibitors, primary screen, luminescence; inhibition, % at 7.5 µM; cancer stem cell-like cells viability; 300,000 tested, 1.1% active; in the data active = inhibition above about 75%; tested in HMLE shEcad cells
NR3A LBD binder: binders of NR3A ligand-binding domain, primary screen, biophysical, differential scanning fluorimetry, uHTS. Glutamate receptor ionotropic, NMDA 3A (GRIN3A) ligand-binding domain. AID 1259313, 2017. NR3A LBD differential scanning fluorimetry, Tm shift; 0% = protein alone, 100% = glycine-bound protein. 340,000 tested, 2.5% active. Tm shift relative to glycine control, % at 25 µM;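 active = melting temperature shift of at least 10% of the positive control shift, at one fixed dose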
Gli-Sufu antag: Gli-Sufu pathway antagonists, primary screen, luciferase luminescence, Sufu-KO-LIGHT cells, uHTS; Sufu-KO-LIGHT fibroblasts, Gli luciferase reporter luminescence; inhibition, % at 5 µM; 340,000 tested, 0.74% active;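 active = inhibition above about 55%, limit read from the data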;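 also: 0% = DMSO-treated cells and 100% = wells with medium but no cells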
Mdm2 MdmX PPI: inhibitors of human Mdm2-MdmX association, primary screen, cell-based, luminescence, split luciferase, SaOS-2, uHTS. SaOS-2 split-luciferase Mdm2/MdmX complementation. inhibition, % at 8 µM. 330,000 tested, 3% active;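 active = inhibition of at least 50% at 8 µM in the primary screen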
Target sequence (O15151 whole entry, looked up): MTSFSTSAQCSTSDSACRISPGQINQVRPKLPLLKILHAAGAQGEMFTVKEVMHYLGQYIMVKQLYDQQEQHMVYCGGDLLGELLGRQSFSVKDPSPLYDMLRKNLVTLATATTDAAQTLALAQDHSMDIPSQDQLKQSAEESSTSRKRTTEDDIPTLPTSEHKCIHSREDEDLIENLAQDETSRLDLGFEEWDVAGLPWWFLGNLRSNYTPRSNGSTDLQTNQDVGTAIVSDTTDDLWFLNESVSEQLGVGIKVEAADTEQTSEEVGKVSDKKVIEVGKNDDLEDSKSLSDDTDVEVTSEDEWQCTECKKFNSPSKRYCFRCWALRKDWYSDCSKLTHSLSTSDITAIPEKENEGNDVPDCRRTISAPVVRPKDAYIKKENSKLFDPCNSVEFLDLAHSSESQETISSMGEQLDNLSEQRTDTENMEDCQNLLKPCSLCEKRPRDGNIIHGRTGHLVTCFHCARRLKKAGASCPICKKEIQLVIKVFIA
Target sequence (Q00987 whole entry, looked up): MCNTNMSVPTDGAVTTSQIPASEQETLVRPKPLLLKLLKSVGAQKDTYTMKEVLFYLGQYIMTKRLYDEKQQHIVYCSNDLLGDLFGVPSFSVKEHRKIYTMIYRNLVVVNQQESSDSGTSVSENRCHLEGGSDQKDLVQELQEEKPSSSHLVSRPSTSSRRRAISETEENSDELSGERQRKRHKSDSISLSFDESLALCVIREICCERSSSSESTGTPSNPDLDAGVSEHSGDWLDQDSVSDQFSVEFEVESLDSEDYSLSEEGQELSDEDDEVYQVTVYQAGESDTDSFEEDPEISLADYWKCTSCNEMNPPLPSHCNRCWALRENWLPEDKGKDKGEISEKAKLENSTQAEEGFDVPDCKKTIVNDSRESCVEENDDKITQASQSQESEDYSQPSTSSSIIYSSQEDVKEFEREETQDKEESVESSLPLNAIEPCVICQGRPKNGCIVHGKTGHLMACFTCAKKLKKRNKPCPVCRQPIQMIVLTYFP
MPTP inh: mitochondrial permeability transition pore inhibitors, primary screen, biochemical, isolated mouse mitochondria, absorbance | Ca2+ swelling absorbance, 30 min | inhibition, % at 10 µM | 360,000 tested, 1.4% active;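 active = inhibition of 50% or more, scaled per plate between neutral and stimulator controls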;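 also: 0% = DMSO wells given calcium and 100% = 1 mM EGTA wells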
Beta cell apopt: inhibitors of cytokine-induced beta cell apoptosis, primary screen, luminescence. 300,000 tested, 0.8% active. AID 435005, 2010. INS-1E cytokine-induced death, ATP luminescence, 48 h; percent of positive-control rescue, neutral wells zero. protection from apoptosis, % (concentration not given with the values);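 active = Every replicate reaches about 75%, or at least half do and their mean reaches it too, limit read from the data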;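 also: 0% = cytokine-treated negative control wells and 100% = positive control rescue; higher means more ATP so stronger rescue from cytokine killing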
Mdm2-MdmX conf: Mdm2-MdmX complex disruptors, retested hits, confirmation, luminescence, single concentration; shares compounds with Mdm2 MdmX PPI; Mdm2-MdmX binding, luminescent assay; inhibition, % at 8 µM; 10,000 tested, 55% active; in the data active = inhibition above about 40%
FLuc counter: full-length luciferase signal inhibition, confirmation, counter-screen for Mdm2/MdmX interaction inhibitor project, cell-based, single concentration, SaOS-2 | shares compounds with Mdm2 MdmX PPI | SaOS-2 full-length luciferase counterscreen, luminescence | inhibition, % at 8 µM | 6,200 tested, 77% active;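 active = mean inhibition at 8 µM reaching about 37%, which flags the compound as non-specific, limit read from the data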;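 also: p53-null SaOS-2 cells with luciferase driven by a doxycycline-inducible promoter; compound on cells about two nights before reading with doxycycline added after day one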
The depositor's hits bear a star; . = not tested or not shown.

SMILES	CSC inhib	NR3A LBD binder	Gli-Sufu antag	Mdm2 MdmX PPI	MPTP inh	Beta cell apopt	Mdm2-MdmX conf	FLuc counter
CCCCn1c(=N)n(CC(O)COc2ccc(C)cc2)c2ccccc21 (centres undefined)	15.7	2.5	26.6	58.0*	1.9	18.5	31.1	.
O=C1c2ccccc2C(=O)C12OC2c1ccc(Cl)cc1 (centres undefined)	15.4	.	.	80.7*	.	4.9	-8.5	.
COc1ccc(S(=O)(=O)N/N=C\c2ccccc2F)cc1	-8.9	-0.3	-15.1	-5.1	0.1	-4.3	.	.
c1ccc(CNc2c3ccccc3nc3ccccc23)cc1	51.7	-3.5	7.4	69.5*	1.3	98.3*	29.9	60.8*
N/C(=N\OC(=O)Nc1ccccc1)c1ncc(C(F)(F)F)cc1Cl	3.6	2.4	4.1	51.0*	-0.2	-0.4	3.5	.
Cc1cc(Nc2cccc(O)c2)c2ccccc2n1	6.5	.	.	16.5	.	4.8	.	.
C[C@@H]1CN([C@@H](C)CO)C(=O)c2cc(NC(=O)CCN3CCOCC3)ccc2O[C@@H]1CN(C)C(=O)Nc1ccccc1	7.2	0.5	4.6	-4.2	-0.8	-1.4	.	.
Cc1ccc(Nc2cc(C)nn2-c2nc(C)cc(=O)[nH]2)cc1	92.7*	2.9	92.1*	97.8*	-2.6	98.2*	99.7*	1.6
Cc1ccccc1S(=O)(=O)NC(=O)C1(C)CCN1C(=O)C(C)(C)c1ccccc1 (centres undefined)	.	.	.	.	-0.4	.	.	.
Cc1ccc(OCC(=O)NNc2c3ccccc3nc3ccccc23)cc1	13.5	-5.6	35.0	56.2*	35.1	57.7	26.9	.
CCOC(=O)C(C)(C)N(Cc1cccc(C)c1)S(=O)(=O)c1cccc([N+](=O)[O-])c1	-14.1	0.6	7.4	14.4	0.9	-4.0	.	.
Cc1ccc(-c2nnn(CC(=O)Nc3ccc(S(=O)(=O)N4CCC(C)CC4)cc3)n2)cc1	-5.4	55.2*	-15.2	51.6*	19.7	49.8	26.1	.
CC(=O)c1ccc(Nc2cc(C)nc3c(C)cccc23)cc1	54.3	-0.7	-5.0	33.5	4.4	22.9	.	.
CCCn1c(=O)c(C(=O)NCCc2ccc(OC)cc2)c(O)c2ccccc21	60.8	-0.7	31.4	-3.3	3.2	-2.4	.	.
Cc1ccc(COc2cccc(/C=N/NC(=O)c3nnn(-c4nonc4N)c3C)c2)cc1	38.4	-0.1	-68.1	56.3*	1.3	12.7	-12.7	.
CC(c1ccon1)N(C)C(=O)CCc1nnc(CCCCc2ccccc2)o1 (centres undefined)	.	-2.2	5.8	-9.0	0.2	.	.	.
C[C@H]1CN([C@@H](C)CO)C(=O)c2cc(Br)cnc2O[C@@H]1CN(C)C(=O)c1ccncc1	.	.	.	.	-1.8	.	.	.
Oc1ccccc1C(Nc1nccs1)c1ccc2cccnc2c1O (centres undefined)	137.7*	-4.2	8.2	64.0*	3.1	87.0*	78.2*	48.2*
Cc1ccc(NC(=O)Cn2nnc(C(=O)NCCc3ccccc3)c2N)c(C)c1	-1.1	-0.8	-30.6	60.9*	-0.2	.	9.8	.
Cc1nc(S(=O)(=O)N(C)c2ccccc2)c(C#N)c(C)c1Cl	-11.8	-1.3	-13.3	96.2*	-0.6	-3.7	93.4*	57.4*
Oc1ccccc1Nc1nc(NCc2ccccc2)c2ccccc2n1	102.7*	4.3	32.4	83.4*	11.0	11.1	33.0	.
C=CCn1c(C)cc(C(=O)CN2NS(=O)(=O)c3ccccc3C2=O)c1C	-0.5	0.5	-53.9	63.8*	-5.4	30.6	38.1	.
CC1(C(=O)Nc2ccc3c(c2)OCCO3)CCC(=O)N1CCc1c[nH]c2ccccc12 (centres undefined)	.	.	.	.	-0.6	.	.	.
NC1=NC(=Nc2cccc(Cl)c2)c2ccccc21	19.6	-0.5	-5.8	51.3*	0.1	-5.9	15.7	.
N=c1c(-c2nc3ccccc3[nH]2)cc(C(=O)c2cccs2)nn1-c1ccc(Cl)cc1	31.0	.	.	62.8*	.	37.2	29.9	.
SMILES	CSC inhib	NR3A LBD binder	Gli-Sufu antag	Mdm2 MdmX PPI	MPTP inh	Beta cell apopt	Mdm2-MdmX conf	FLuc counter
O=C(CN1C(=O)S/C(=C\C=C\c2ccccc2)C1=O)N1CCOCC1	-14.5	0.5	2.5	0.8	2.5	-8.1	.	.
CC1(C)Cc2c(sc(NC(=O)c3ccc(C(=O)c4ccccc4)cc3)c2C(N)=O)C(C)(C)N1	-4.8	-7.8	19.2	72.8*	1.0	8.5	57.4*	34.2
COc1ccc(/C=N\NC(=O)c2ccccc2F)cc1COc1ccc(F)cc1F	71.4	-2.3	11.9	57.9*	-0.5	11.3	76.1*	65.7*
COc1cc(/C=C/c2nc3ccccc3s2)cc(OC)c1O	-0.8	0.4	-4.7	-13.0	1.6	-1.6	.	.
CC1=C(C(=O)OCc2ccc3c(c2)OCO3)C(c2ccc(O)c([N+](=O)[O-])c2)NC(=O)N1 (centres undefined)	.	-2.2	-8.5	51.3*	0.5	-6.9	35.4	.
COc1ccc(NS(=O)(=O)c2cc(C(=O)O)ccc2C)cc1	-6.6	0.6	-8.0	25.3	0.5	-9.6	.	.
COc1cc2nc(NC(=O)c3ccc(Cl)cc3)sc(=O)c2cc1OC	-0.2	-1.6	6.1	69.2*	1.5	-2.4	23.8	.
Cn1c(=O)n(C)c2cc(NS(=O)(=O)c3ccccc3)ccc21	-7.2	-1.9	18.4	50.7*	-0.6	-8.2	19.1	.
CC1(C)CC2CC(C)(CN2C(=O)COC(=O)CNC(=O)c2ccc(Cl)c(Cl)c2)C1 (centres undefined)	-10.8	-6.7	-4.2	-4.4	-1.8	-3.9	.	.
CCOC(=O)C1CCCN(C(=O)c2cccc(S(=O)(=O)N(C)c3ccc(C)cc3)c2)C1 (centres undefined)	.	-1.3	0.4	-14.4	-0.3	4.2	.	.
COc1ccc(CNC(=O)COC(=O)c2ccccc2OCC(=O)Nc2ccc(SC(F)F)cc2)cc1	-6.8	0.0	-8.0	98.6*	0.7	-1.4	16.5	.
Cc1cc2nc3n(c2cc1C)CC1CC(C(=O)NCc2ccco2)N(C)C31 (centres undefined)	-9.5	-2.1	0.9	0.8	-2.3	-20.0	.	.
CC(=O)Nc1cccc(NC(=O)C2CC(=O)N(CCc3ccc(F)cc3)C2)c1 (centres undefined)	-10.2	-0.4	-10.4	-5.4	-2.1	-1.7	.	.
CN(C)CCCNc1ncnc2oc(-c3ccccc3)c(-c3ccccc3)c12	15.0	-2.0	1.6	66.2*	-2.3	2.1	39.2	64.1*

Bioassay records from PubChem.
